From PubChem BioAssay AID1212 (NMMLSC, 2008)
Active and inactive are the calls of the source.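 Rule for the calls: active = blocks over 60% of fluorescent estradiol binding at 10 µM; inactive = the rest.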

biological target: G-protein coupled estrogen receptor 1 (Homo sapiens) (UniProt Q99527); assay: GPR30 competitive binders vs fluorescent estrogen, primary screen, cell-based, Cos7 GPR30-GFP, flow cytometry, 10 µM (AID 1212); details: fluorescent estrogen competition, at 10 µM; active compounds read high

**Q.** For `COc1cc(C2C3C(C)N(C)C(=O)N(C)C3N(C)C(=O)N2C)ccc1O` (stereo not given), which outcome is on record?
**A.** The outcome was “inactive”.

**Q.** Which inhibition does the source give for `COc1cc2c(cc1OC)C(Cc1ccc(O)cc1)N(C)CC2` (stereo not given) here?
**A.** Its inhibition is 1% (inactive).

**Q.** Which outcome does the source give for `CCOc1cc2c(cc1OCC)C(C1CCCCC1)NCC2` (stereo not given) here?
**A.** The outcome was “inactive”.

**Q.** Which inhibition does the source give for `CC(=O)Oc1ccc(C2Nc3c(C(=O)O)ccc([N+](=O)[O-])c3C3C=CCC32)cc1` (stereo not given) here?
**A.** Its inhibition is 99% (active).

**Q.** Which inhibition does the source give for `CCOc1ccc(NS(=O)(=O)c2ccc3c(c2)[C@H]2C=CC[C@H]2[C@@H](c2ccc(C(=O)O)cc2)N3)cc1` here?
**A.** The inhibition was 100% (active).

**Q.** `CCOc1cc2c(c([N+](=O)[O-])c1)NC(c1ccc(Br)cc1)C1CC=CC21` (stereo not given) was tested. Which inhibition did it give?
**A.** Its inhibition is 23% (inactive).

**Q.** `O=C1CC(c2ccc3c(c2)OCO3)c2ccc3ccccc3c2N1` (stereo not given) was tested. Which outcome did it give?
**A.** The outcome was “inactive”.

**Q.** How did the outcome turn out when `COc1ccc(-n2cc3c(c(C#N)c2=N)CC(C)(C)CC3=O)cc1` was run?
**A.** The outcome was “inactive”.

**Q.** With `CCOC(=O)c1ccc2c(c1)C1C=CCC1C(c1cccc([N+](=O)[O-])c1)N2` (stereo not given) as the compound, how does the inhibition read?
**A.** The inhibition was 48% (inactive).

**Q.** `CCCCc1cc(=O)oc2c(C)c(O)ccc12` was tested. Which outcome did it give?
**A.** Its outcome is “inactive”.

**Q.** `CC1CCCC(C)N1Cc1c(O)ccc2c3c(c(=O)oc12)CCC3` (stereo not given) was tested. Which inhibition did it give?
**A.** Its inhibition is 23% (inactive).

**Q.** With `COc1ccc(NS(=O)(=O)c2ccc3c(c2)[C@H]2C=CC[C@H]2[C@@H](c2cccc(OC)c2OC)N3)cc1` as the compound, how does the inhibition read?
**A.** The inhibition was 44% (inactive).

**Q.** Which outcome does the source give for `COc1cc2c(c([N+](=O)[O-])c1)NC(c1ccc(Br)cc1)C1CC=CC21` (stereo not given) here?
**A.** The outcome was “inactive”.

**Q.** Which outcome does the source give for `CSC(=O)CNC1(Cc2ccc(O)cc2)CCCCC1` here?
**A.** Its outcome is “inactive”.

**Q.** For `COc1cc([C@@H]2Nc3ccc(S(=O)(=O)Nc4ccccc4F)cc3[C@@H]3C=CC[C@@H]32)cc(OC)c1OC`, which inhibition is on record?
**A.** The inhibition was 17% (inactive).
